Laboratory results: PubChem BioAssay AID1159580 (chemical genetic matrix, 2015)
About 2,000 (36%) of roughly 5,500 compounds were called active. Inconclusive results (about 18%) are left out. Cut-off read from the data, not from the text of the source: active = normalized growth mostly below about 0.91 (no sharp cut-off); inconclusive = no clear call, values can overlap the other calls; inactive = mostly above about 0.92. The list shows a part of the results.

Assay: chemical genetic growth profiling, strain panel (AID 1159580);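 note: tested at 20 µM; growth read once vehicle control cultures reached saturation at 30 °C; 1 = growth at the plate median or of vehicle wells; lower values mean less growth of the strain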
Conditions: growth OD

Measured: normalized growth

COc1cccc2c1CCC1=CC(=O)CC[C@@]12C
inactive: S. cerevisiae deletion strains, locus YJR075W, strain HOC1, stronger effect = lower value 0.973 | S. cerevisiae deletion strains, locus YKL009W, strain mrt4, stronger effect = lower value 0.98 | S. cerevisiae deletion strains, locus YKL068W, stronger effect = lower value 1 | S. cerevisiae deletion strains, locus YKL085W, strain MDH1 (second series), stronger effect = lower value 0.982 | S. cerevisiae deletion strains, locus YKL085W, strain MDH1, stronger effect = lower value 0.982 | S. cerevisiae deletion strains, locus YKL160W, strain elf1, stronger effect = lower value 1 | S. cerevisiae deletion strains, locus YKL190W, strain CNB1, stronger effect = lower value 1.01 | S. cerevisiae deletion strains, locus YKR001C, strain vps1, stronger effect = lower value 0.986 | S. cerevisiae deletion strains, locus YKR026C, strain gcn3, stronger effect = lower value 0.994 | S. cerevisiae deletion strains, locus YKR091W, strain srl3, stronger effect = lower value 0.998 | S. cerevisiae deletion strains, locus YLL001W, strain dnm1, stronger effect = lower value 1 | S. cerevisiae deletion strains, locus YLL026W, stronger effect = lower value 0.992 | S. cerevisiae deletion strains, locus YLL041C, strain sdh2, stronger effect = lower value 0.995 | S. cerevisiae deletion strains, locus YLR027C, strain aat2, stronger effect = lower value 1.01 | S. cerevisiae deletion strains, locus YLR039C, strain RIC1, stronger effect = lower value 1.1 | S. cerevisiae deletion strains, locus YLR058C, strain SHM2, stronger effect = lower value 0.993 | S. cerevisiae deletion strains, locus YLR102C, strain apc9, stronger effect = lower value 0.993 | S. cerevisiae deletion strains, locus YLR221C, strain rsa3, stronger effect = lower value 0.988 | S. cerevisiae deletion strains, locus YLR258W, strain gsy2, stronger effect = lower value 0.999 | S. cerevisiae deletion strains, locus YLR262C, strain YPT6 (second series), stronger effect = lower value 1.05 | S. cerevisiae deletion strains, locus YLR262C, strain YPT6, stronger effect = lower value 1.1 | S. cerevisiae deletion strains, locus YLR268W, strain sec22, stronger effect = lower value 0.973 | S. cerevisiae deletion strains, locus YLR320W, strain mms22, stronger effect = lower value 1 | S. cerevisiae deletion strains, locus YLR330W, strain CHS5, stronger effect = lower value 0.998 | S. cerevisiae deletion strains, locus YLR342W, strain FKS1 (second series), stronger effect = lower value 0.941 | S. cerevisiae deletion strains, locus YLR342W, strain FKS1, stronger effect = lower value 0.997 | S. cerevisiae deletion strains, locus YLR357W, strain rsc2, stronger effect = lower value 1.02 | S. cerevisiae deletion strains, locus YLR370C, strain arc18, stronger effect = lower value 0.99 | S. cerevisiae deletion strains, locus YLR371W, strain rom2, stronger effect = lower value 0.988 | S. cerevisiae deletion strains, locus YLR384C, strain iki3, stronger effect = lower value 1.02 | S. cerevisiae deletion strains, locus YLR418C, strain cdc73, stronger effect = lower value 0.9 | S. cerevisiae deletion strains, locus YML016C, strain PPZ1, stronger effect = lower value 0.989 | S. cerevisiae deletion strains, locus YML032C, strain rad52, stronger effect = lower value 0.988 | S. cerevisiae deletion strains, locus YML120C, strain ndi1, stronger effect = lower value 0.988 | S. cerevisiae deletion strains, locus YML124C, strain tub3, stronger effect = lower value 0.988 | S. cerevisiae deletion strains, locus YMR058W, strain fet3, stronger effect = lower value 1 | S. cerevisiae deletion strains, locus YMR078C, strain ctf18, stronger effect = lower value 0.985 | S. cerevisiae deletion strains, locus YMR125W, strain sto1, stronger effect = lower value 1 | S. cerevisiae deletion strains, locus YMR129W, stronger effect = lower value 0.991 | S. cerevisiae deletion strains, locus YMR205C, strain PFK2, stronger effect = lower value 1 | S. cerevisiae deletion strains, locus YMR223W, strain ubp8, stronger effect = lower value 0.964 | S. cerevisiae deletion strains, locus YMR231W, strain pep5, stronger effect = lower value 1 | S. cerevisiae deletion strains, locus YMR263W, strain SAP30, stronger effect = lower value 0.978 | S. cerevisiae deletion strains, locus YMR307W, strain GAS1, stronger effect = lower value 0.957 | S. cerevisiae deletion strains, locus YNL067W, strain RPL9B, stronger effect = lower value 0.984 | S. cerevisiae deletion strains, locus YNL071W, strain lat1, stronger effect = lower value 1 | S. cerevisiae deletion strains, locus YNL128W, strain TEP1, stronger effect = lower value 1.01 | S. cerevisiae deletion strains, locus YNL153C, strain GIM3, stronger effect = lower value 0.989 | S. cerevisiae deletion strains, locus YNL209W, strain ssb2, stronger effect = lower value 1.02 | S. cerevisiae deletion strains, locus YNL233W, strain BNI4, stronger effect = lower value 0.988 | S. cerevisiae deletion strains, locus YNL248C, strain rpa49, stronger effect = lower value 1.01 | S. cerevisiae deletion strains, locus YNL250W, strain rad50, stronger effect = lower value 0.997 | S. cerevisiae deletion strains, locus YNL271C, strain bni1, stronger effect = lower value 0.985 | S. cerevisiae deletion strains, locus YNL298W, strain CLA4, stronger effect = lower value 0.969 | S. cerevisiae deletion strains, locus YNL307C, strain MCK1, stronger effect = lower value 0.933 | S. cerevisiae deletion strains, locus YNL322C, strain KRE1 (second series), stronger effect = lower value 1.01 | S. cerevisiae deletion strains, locus YNL322C, strain KRE1, stronger effect = lower value 1 | S. cerevisiae deletion strains, locus YNR049C, strain mso1, stronger effect = lower value 1.02 | S. cerevisiae deletion strains, locus YNR052C, strain pop2, stronger effect = lower value 0.996 | S. cerevisiae deletion strains, locus YOL006C, strain TOP1, stronger effect = lower value 0.863 | S. cerevisiae deletion strains, locus YOL012C, strain htz1 1.1 | S. cerevisiae deletion strains, locus YOL147C, strain pex11, stronger effect = lower value 0.982 | S. cerevisiae deletion strains, locus YOR001W, strain rrp6, stronger effect = lower value 1.02 | S. cerevisiae deletion strains, locus YOR061W, strain CKA2, stronger effect = lower value 0.996 | S. cerevisiae deletion strains, locus YOR069W, strain VPS5, stronger effect = lower value 1 | S. cerevisiae deletion strains, locus YOR070C, strain gyp1, stronger effect = lower value 1 | S. cerevisiae deletion strains, locus YOR080W, strain dia2, stronger effect = lower value 1 | S. cerevisiae deletion strains, locus YOR083W, strain WHI5, stronger effect = lower value 1.01 | S. cerevisiae deletion strains, locus YOR106W, strain vam3, stronger effect = lower value 1.01 | S. cerevisiae deletion strains, locus YOR136W, strain idh2, stronger effect = lower value 0.992 | S. cerevisiae deletion strains, locus YOR144C, strain elg1, stronger effect = lower value 0.991 | S. cerevisiae deletion strains, locus YOR184W, strain ser1, stronger effect = lower value 0.913 | S. cerevisiae deletion strains, locus YOR265W, strain rbl2, stronger effect = lower value 1 | S. cerevisiae deletion strains, locus YOR270C, strain vph1, stronger effect = lower value 0.915 | S. cerevisiae deletion strains, locus YOR290C, strain snf2, stronger effect = lower value 1.02 | S. cerevisiae deletion strains, locus YOR316C, strain cot1, stronger effect = lower value 0.99 | S. cerevisiae deletion strains, locus YPL051W, strain arl3, stronger effect = lower value 1 | S. cerevisiae deletion strains, locus YPL055C, strain LGE1, stronger effect = lower value 0.946 | S. cerevisiae deletion strains, locus YPL078C, strain atp4, stronger effect = lower value 1 | S. cerevisiae deletion strains, locus YPL106C, strain sse1, stronger effect = lower value 1.02 | S. cerevisiae deletion strains, locus YPL240C, strain hsp82, stronger effect = lower value 0.995 | S. cerevisiae deletion strains, locus YPL241C, strain CIN2, stronger effect = lower value 1 | S. cerevisiae deletion strains, locus YPR119W, strain clb2, stronger effect = lower value 0.989 | S. cerevisiae deletion strains, locus YPR141C, strain kar3, stronger effect = lower value 0.997 | S. cerevisiae deletion strains, locus YPR163C, strain tif3, stronger effect = lower value 0.979 | S. cerevisiae deletion strains, locus YPR167C, strain met16, stronger effect = lower value 0.983 | S. cerevisiae deletion strains, strain wtn01, stronger effect = lower value 0.96 | S. cerevisiae strains, strain wild type, stronger effect = lower value 1.01
